Values joined by “and” are separate entries in the source; they are usually repeats but may differ in a detail not shown here. Equal entries are not always repeated. Among all 16,000 compounds or so, about 5,100 (32%) were called active. Roughly 25% stayed inconclusive and do not appear here. Calls follow the shape of the dose curve; as a rule, active = well fitted curve in the direction sought with a large enough effect; inconclusive = small, poorly fitted or top-dose-only effect, or effect the other way; inactive = no such curve, though single readings can be large or run the other way. This is one part of the list.
What follows are compounds tested against Cytochrome P450 3A4 (Homo sapiens) (UniProt P08684) (assay: Cytochrome panel assay with activity outcomes). Conditions: recombinant CYP, pro-luciferin dealkylation, luminescence, p450-cyp3a4; series mostly up to 57.1 µM; activity, negative = inhibition: at the top concentration.
% is scaled to controls: 0 for no effect and ±100 for the full control effect.

Sequence of Cytochrome P450 3A4 (Homo sapiens) (P08684 whole entry, looked up): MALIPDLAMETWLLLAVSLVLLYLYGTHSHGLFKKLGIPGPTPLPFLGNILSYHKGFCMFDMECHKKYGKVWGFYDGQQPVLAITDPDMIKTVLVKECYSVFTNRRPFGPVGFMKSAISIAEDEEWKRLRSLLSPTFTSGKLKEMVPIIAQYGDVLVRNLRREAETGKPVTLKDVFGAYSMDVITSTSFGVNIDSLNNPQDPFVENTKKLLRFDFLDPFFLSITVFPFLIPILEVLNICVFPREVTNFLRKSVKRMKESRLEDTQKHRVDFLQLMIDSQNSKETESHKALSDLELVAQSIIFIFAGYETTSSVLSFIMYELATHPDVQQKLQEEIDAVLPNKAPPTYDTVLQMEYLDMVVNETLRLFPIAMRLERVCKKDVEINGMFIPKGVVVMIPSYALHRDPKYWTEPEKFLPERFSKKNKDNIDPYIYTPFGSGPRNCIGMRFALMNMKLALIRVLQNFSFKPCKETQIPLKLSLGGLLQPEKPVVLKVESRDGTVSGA

| SMILES | activity, negative = inhibition | AC50 |
| --- | --- | --- |
| COc1cccc2c1OC1(C)CC2/C(=C(\C)O)C(=O)N1 (stereo not given) | -3.38% (inactive) | – |
| CCOC(=O)C1C(=O)NC(C)C1c1ccccc1 (stereo not given) | 1.56% [at 2.29 µM] (inactive) | – |
| NCCC(=O)O | -12.8% (inactive) | – |
| CCC[C@H]1C(=O)N2C(N(C)C)=Nc3ccc(C)cc3N2C1=O | -23.4% [at 25.6 µM] (inactive) | – |
| COc1ccccc1CN1CCC2(CCNCC2)CC1 | -17.9% (inactive) | – |
| COCC1C2CC[C@H]3C(OCc4ccc(OC)cc4)OC[C@]4(C)[C@H]3C2=C(CN4C(=O)OC(C)(C)C)[C@H](C)C1COC (stereo not given in full) | – | 1.58 µM (active) |
| CSc1ccc(NC(=O)Nc2cc(C)ccn2)cc1 | -14.7% [at 11.4 µM] (inactive) | – |
| CC(C)(SCc1ccccc1)[C@H](N)C(=O)O | -12.3% [at 11.4 µM] (inactive) | – |
| NS(=O)(=O)c1cc2c(cc1Cl)NC(CSCc1ccccc1)=NS2(=O)=O | – | 12.6 µM (active) |
| O=C(O)/C=C\C=C/c1ccc2c(c1)OCO2 | -6.19% [at 11.4 µM] (inactive) | – |
| C[C@@]1(CCOCc2ccccc2)NC(=O)NC1=O | -5.69% [at 11.4 µM] (inactive) | – |
| COc1ccc2nc(/N=C\N(C)C)sc2c1 | -29.5% (inactive) | – |
| C/C(CC(=O)NCc1ccco1)=N\NC(=O)Cc1cccc2ccccc12 | -8.55% [at 2.29 µM] (inactive) | – |
| Cc1ccc2oc(-c3cccc(NC(=S)NC(=O)/C=C/c4ccco4)c3)nc2c1 | – | 1 µM (active) |
| O=C(O)CN1CCN(Cc2ccccc2)C1=O | 11.6% (inactive) | – |
| Cc1noc(C)c1-c1ccc2ncnc(NCCN3CCOCC3)c2c1 | – | 12.6 µM (active) |
| Cc1c(Br)c([N+](=O)[O-])nn1CC(=O)NCc1ccccn1 | 5.47% (inactive) | – |
| COCn1c2ccccc2c2nnc(C(C)=O)nc21 | 7.63% [at 11.4 µM] (inactive) and -20.9% [at 11.4 µM] (inactive) | – |
| c1cncc(-c2cncnc2NC2CCNCC2)c1 | -27.5% (inactive) | – |
| O=C(CSc1nccn1-c1ccccc1)c1ccc(Cl)cc1 | – | 10 µM (active) |
| COc1ccc(C2=NOC(C(=O)Nc3ccc(C(C)=O)cc3)C2)cc1OC (stereo not given) | – | 8.91 µM (active) |
| CC(=O)NCCNc1ncnc2ccc(-c3ccoc3)cc12 | -28.8% (inactive) | – |
| COc1cccc(C(=O)Nc2cc(C(F)(F)F)ccc2Cl)c1 | – | 7.94 µM (active) |
| CCCCN(CC)C(=O)Cc1ccccc1OC | – | 15.8 µM (active) |
| CN1C(=O)C[C@H](c2ccccc2)C1=O | -5.93% [at 25.6 µM] (inactive) | – |

From PubChem BioAssay AID1851 (National Center for Advancing Translational Sciences (NCATS), 2009)
